Reference: PubChem BioAssay AID1117292 (Broad Institute, 2014)
Potency and affinity values are given separately. Records with an inconclusive call do not appear. Calls of active or inactive are those of the source.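 How the source made its calls: active means compound whose fitted half-maximal dose for signal loss lies within twice the top dose in every replicate test; inconclusive means tests disagree, or flat partial signal loss or poor fit; inactive means every test inactive, flat, rising or too weak.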

Biological target: Endoplasmic reticulum aminopeptidase 1 (Homo sapiens) (UniProt Q9NZ08)
Sequence (Q9NZ08 whole entry, looked up): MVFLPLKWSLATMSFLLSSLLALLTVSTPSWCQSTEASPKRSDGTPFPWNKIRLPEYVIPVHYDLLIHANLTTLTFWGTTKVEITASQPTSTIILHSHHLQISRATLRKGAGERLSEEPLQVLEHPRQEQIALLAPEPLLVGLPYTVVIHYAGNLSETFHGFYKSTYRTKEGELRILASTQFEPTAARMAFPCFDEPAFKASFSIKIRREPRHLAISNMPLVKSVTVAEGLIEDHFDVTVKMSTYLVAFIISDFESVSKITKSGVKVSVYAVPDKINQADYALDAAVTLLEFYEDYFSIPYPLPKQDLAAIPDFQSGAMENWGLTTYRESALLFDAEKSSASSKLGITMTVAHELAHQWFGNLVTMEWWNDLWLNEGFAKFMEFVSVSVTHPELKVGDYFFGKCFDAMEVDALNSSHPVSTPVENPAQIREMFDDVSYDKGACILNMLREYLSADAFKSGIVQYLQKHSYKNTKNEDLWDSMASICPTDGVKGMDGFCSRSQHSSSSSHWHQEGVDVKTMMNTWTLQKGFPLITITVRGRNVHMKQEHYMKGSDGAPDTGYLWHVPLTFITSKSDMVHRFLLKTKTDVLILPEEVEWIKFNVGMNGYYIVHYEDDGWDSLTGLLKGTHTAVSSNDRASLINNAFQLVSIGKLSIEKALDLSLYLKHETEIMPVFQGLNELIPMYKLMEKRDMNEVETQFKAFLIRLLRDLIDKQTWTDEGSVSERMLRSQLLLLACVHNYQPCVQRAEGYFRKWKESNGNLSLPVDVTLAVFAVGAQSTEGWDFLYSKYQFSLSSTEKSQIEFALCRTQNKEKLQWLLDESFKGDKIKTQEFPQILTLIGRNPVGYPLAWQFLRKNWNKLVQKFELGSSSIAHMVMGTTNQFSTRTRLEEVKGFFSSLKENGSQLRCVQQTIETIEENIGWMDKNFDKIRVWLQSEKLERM
Assay: blocking ERAP1 cleavage of leucine-AMC substrate – biochemical, fluorescence plate reader, dry powder, dose response (AID 1117292)
Details: purified ERAP1, Leu-AMC fluorescence, 60 min; series mostly up to 50 µM

outcome, inactive:
O=[N+]([O-])c1cccc(S(=O)(=O)Nc2cc(C(F)(F)F)ccc2N2CCCCC2)c1
CC(=O)N1CCN(C(=O)C2(NC(=O)Nc3ccc(C(C)C)cc3)CCCC2)CC1
CC(=O)N1CCN(C(=O)C2(NC(=O)Nc3cccc(F)c3)CCCCC2)CC1
COc1cccc(NC(=O)NC2(C(=O)N3CCN(C(C)=O)CC3)CCCCC2)c1
COc1ccc(C(=O)Nc2cc(C(F)(F)F)ccc2N2CCCCC2)cc1S(=O)(=O)O
CC(=O)N1CCN(C(=O)C2(NC(=O)Nc3ccc(C(F)(F)F)cc3)CCCC2)CC1
Cc1ccc(NC(=O)NC2(C(=O)N3CCNCC3)CCCCC2)cc1
Cc1ccc(NC(=O)NC2(C(=O)N3CCN(c4ccccc4)CC3)CCCCC2)cc1
CC(=O)N1CCN(C(=O)C2(NC(=O)Nc3cccc(C(F)(F)F)c3)CCCCC2)CC1
O=S(=O)(Nc1cc(C(F)(F)F)ccc1N1CCCCC1)c1ccc(Br)cc1
O=S(=O)(Nc1cc(C(F)(F)F)ccc1N1CCCCC1)c1cc(Cl)cc(Cl)c1
O=[N+]([O-])c1ccc(S(=O)(=O)Nc2cc(C(F)(F)F)ccc2N2CCCCC2)c([N+](=O)[O-])c1
CC(=O)N1CCN(C(=O)C2(NC(=O)Nc3ccc(C(C)C)cc3)CCCCC2)CC1
COc1ccc(C(=O)O)cc1S(=O)(=O)Nc1cc(C(F)(F)F)ccc1N(C)C
CC(=O)N1CCN(C(=O)C2CCCN2C(=O)Nc2ccc(C)cc2)CC1 (configuration not stated)
CC(=O)N1CCN(C(=O)CNC(=O)Nc2ccc(C)cc2)CC1
COc1ccc(C(=O)Nc2cccc(C(F)(F)F)c2)cc1S(=O)(=O)O
Cc1ccccc1S(=O)(=O)Nc1cc(C(F)(F)F)ccc1N1CCCCC1
CC(=O)N1CCN(C(=O)C2(NC(=O)Nc3ccccc3)CCCC2)CC1
N#Cc1ccc(S(=O)(=O)Nc2cc(C(F)(F)F)ccc2N2CCCCC2)cc1
O=S(=O)(Nc1cc(C(F)(F)F)ccc1N1CCCCC1)c1ccccc1
CC(=O)N1CCN(C(=O)C2(NC(=O)NC(C)(C)C)CCCCC2)CC1
